The text below walks through data of PubChem BioAssay.

Test [1] in a line: reducers of endogenous Her2 protein level, primary screen, SKBR3 breast tumor cells, AlphaScreen, ATP viability (AID 461;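 active means Her2 level under about 52% in both replicate screens, with viability over 70% of control, limit read from the data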;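 on Her2 level: lower value means less Her2 protein in the cells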;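 on viability: percent of carrier control wells set as 100% viability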). The note with it: 18-24 h, measured here: SKBR3 viability, ATP luminescence, at 10 µM.
In test [2] the target is Receptor tyrosine-protein kinase erbB-2 (Homo sapiens) (UniProt P04626). Described as above. To be noted: 18-24 h, at 10 µM, stronger effect = lower value.
Receptor tyrosine-protein kinase erbB-2 (Homo sapiens), sequence (P04626 whole entry, looked up): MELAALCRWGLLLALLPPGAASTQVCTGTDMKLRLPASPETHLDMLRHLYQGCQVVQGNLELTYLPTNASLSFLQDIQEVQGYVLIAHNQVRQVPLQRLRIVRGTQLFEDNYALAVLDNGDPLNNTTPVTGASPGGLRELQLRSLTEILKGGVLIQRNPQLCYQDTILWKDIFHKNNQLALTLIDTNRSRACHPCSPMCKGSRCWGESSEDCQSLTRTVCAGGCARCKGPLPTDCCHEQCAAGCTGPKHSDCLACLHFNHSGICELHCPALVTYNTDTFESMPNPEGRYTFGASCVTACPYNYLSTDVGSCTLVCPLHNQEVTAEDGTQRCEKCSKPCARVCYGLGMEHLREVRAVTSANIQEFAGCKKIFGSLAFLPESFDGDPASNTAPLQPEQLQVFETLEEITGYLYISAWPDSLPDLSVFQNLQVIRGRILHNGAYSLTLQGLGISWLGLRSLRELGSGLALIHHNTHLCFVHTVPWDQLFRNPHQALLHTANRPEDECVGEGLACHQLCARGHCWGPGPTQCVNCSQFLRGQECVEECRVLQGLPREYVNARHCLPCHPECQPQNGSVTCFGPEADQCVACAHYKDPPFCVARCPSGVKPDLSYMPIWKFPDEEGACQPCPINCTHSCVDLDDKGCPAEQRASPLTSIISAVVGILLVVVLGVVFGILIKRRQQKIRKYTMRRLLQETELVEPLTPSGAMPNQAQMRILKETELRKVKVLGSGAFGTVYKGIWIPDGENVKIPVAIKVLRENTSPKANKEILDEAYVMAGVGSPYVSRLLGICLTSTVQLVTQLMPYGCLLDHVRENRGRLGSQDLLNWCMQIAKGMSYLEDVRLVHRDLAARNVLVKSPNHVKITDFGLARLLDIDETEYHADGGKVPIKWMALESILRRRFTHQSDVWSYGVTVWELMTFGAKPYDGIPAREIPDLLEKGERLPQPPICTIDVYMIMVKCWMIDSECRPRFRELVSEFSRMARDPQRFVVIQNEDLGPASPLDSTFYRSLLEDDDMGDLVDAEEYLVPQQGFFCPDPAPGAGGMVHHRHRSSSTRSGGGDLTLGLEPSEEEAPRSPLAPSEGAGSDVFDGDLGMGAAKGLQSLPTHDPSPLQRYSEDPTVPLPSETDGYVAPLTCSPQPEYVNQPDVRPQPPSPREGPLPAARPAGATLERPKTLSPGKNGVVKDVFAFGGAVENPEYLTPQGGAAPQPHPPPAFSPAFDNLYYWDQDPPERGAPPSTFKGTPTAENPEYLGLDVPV
Test [3] can be described thus: SK-BR-3 cell growth inhibitors, pilot screen, 24 h, human (AID 572;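 active means viability at or below 10% of carrier control in both of two separate runs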;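 further: compound exposure lasted between 18 and 24 h rather than exactly 24 h; 100% = carrier-treated control wells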). To be noted: SK-BR-3 viability, CellTiter-Glo luminescence, at 10 µM, stronger effect = lower value.
A short description of test [4]: HUVEC growth inhibition – cell-based, human, primary screen (AID 575;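 active means viability at or below 30% in both replicate assays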;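 further: 100% = median of untreated cell wells with 0.1% DMSO on each plate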). The note with it: HUVEC proliferation, CellTiter-Glo luminescence, 72 h; at 10 µM; stronger effect = lower value. Background: Cellular ATP, detected with luciferase, serves as a proxy for viable cell number.
The nature of test [5]: growth inhibitors of H69AR lung tumor, primary screen, human, duplicate replicates (AID 580).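 Further: 100% = mean luminescence of untreated wells and 0% = no signal.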 To be noted: H69AR lung tumor cells viability, ATP luminescence, 72 h; at 10 µM; stronger effect = lower value.
The nature of test [6]: reversal of MRP1-mediated doxorubicin resistance, pilot screen, H69AR cells, doxorubicin co-treatment (AID 601;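 active means viability loss from added drug above about 55%, and viability with drug at most 40%, in both replicates, limit read from the data, passing the limit was not always enough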). The note with it: CellTiter-Glo, 72 h, at 10 µM; for differential viability (reversal): stronger effect = higher value.
The nature of test [7]: 384-well plate pilot, post-Golgi transport modulator project, inhibition of yeast transport mutant growth (AID 636; in the data active means inhibition above about 31%). The note with it: absorbance 615 nm, about 18 h, stronger effect = higher value.
Test [8] is described as follows: growth suppression of yeast trafficking mutant, preliminary HTS, modulators of trafficking downstream of Golgi apparatus project, 1536-format plate, OD 615 nm (AID 637; in the data active means inhibition above about 30%). To be noted: yeast transport mutant growth, absorbance 615 nm, 18 h; stronger effect = higher value.
The nature of test [9]: OD615 S. cerevisiae growth inhibition, permissive medium, pilot counter-assay, permissive growth control for S. cerevisiae lifespan shortening project (AID 705;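 active means growth inhibition above 25% in both replicates, a cutoff set 3 SD above the mean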). To be noted: OD615, 24 h, at 10 µM, stronger effect = higher value.
Test [10] in a line: Restrictive medium S. cerevisiae growth inhibition, OD615, pilot screen of yeast lifespan reduction project, restrictive growth control (AID 706;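 active means growth inhibition above a set limit, 3 SD over mean compound inhibition, in both replicates, cut at about 43% in these data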;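 further: modified DeaD lifespan yeast strain shifted to restrictive glucose medium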). The note with it: OD615, 48 h, at 10 µM, stronger effect = higher value.
The nature of test [11]: viability gain of MRP-1-high H69AR cells under doxorubicin, pilot screen, MRP-1 activator project, CellTiter-Glo, duplicate (AID 807;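 active means viability increase at or above a cutoff of the median across tested compounds plus 3 SD, cut at about 8.5% in these data, passing the limit was not always enough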;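 further: compound pretreatment 18-22 h then 72 h combined with doxorubicin; 0% = doxorubicin alone and 100% = vehicle without doxorubicin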). The note with it: H69AR viability with doxorubicin, CellTiter-Glo luminescence; at 10 µM; stronger effect = higher value.
A short description of test [12]: growth suppression of PTEN-deleted HCT116, pilot screen, cell-based, HCT116 clonal line, CellTiter-Glo (AID 824;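 active means viability at or below 27.92% in each of two runs, the all-compound median minus 4 SD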;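 further: 0% = 20 µM Hyamine control and 100% = vehicle cell control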). To be noted: 60 h, at 10 µM, stronger effect = lower value.
The nature of test [13]: inhibitors of the yeast RAM network, pilot screen, dse1pr::URA3 reporter, 5-FOA selection (AID 869;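 active means inhibition over a set limit, the all-compound mean plus 3 SD, in both replicate runs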;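 further: 0% = DMSO wells with no growth and 100% = 10 µM 1-NA-PP1 with full growth; RAM network block rescues cells from 5-FOA so hits raise OD615 growth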). The note with it: S. cerevisiae dse1pr::URA3 5-FOA growth, OD615, 2 d; at 10 µM; stronger effect = higher value; strain carries analog-sensitive mutant Cbk1 kinase.
A short description of test [14]: RAM signaling pathway blockade in yeast – S. cerevisiae, Pdr1DBD-CYC8 efflux-inhibited sensitized strain, primary screen (AID 1298;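 active means RAM network inhibition above 8.4% in each of two replicates, 3 SD over the compound average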;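 further: 0% = DMSO untreated cells without growth and 100% = 10 µM 1-NA-PP1 full growth; higher means more yeast growth rescued from 5-FOA killing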). To be noted: S. cerevisiae cbk1-as DSE1-URA3 strain, 5-FOA growth OD615, 2 d; at 50 µM; stronger effect = higher value.
Setting [15] is: H69AR cells + 2 uM doxorubicin, measured here: viability with 2 uM doxorubicin, stronger effect = lower value.
The mark [16] stands for this setting: H69AR cells, compound alone cytotoxicity.

Records with an inconclusive call do not appear. The source made the active and inactive calls.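 How the source made its calls, unless noted: active means viability at or under a set limit in both replicates, limit being median viability minus 3 SD (cut at about 48% in these data, passing the limit was not always enough); inconclusive means at or under the limit in just one replicate; inactive means at or above the limit in both replicates.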

The viability is a read-out of living cells in per cent, often relative to untreated cells. What is called inhibition is the change of the read-out against control, counted positive when it falls. With `CC(=O)NCC(=O)N(Cc1ccco1)C1(C(=O)NC2CCCCC2)CCCCC1`, the viability is 140% in [1]; 140% (inactive) in test [3]; 103% (inactive) in test [4]; 90.9% (inactive) in [5]; 88.3% in [6] (setting [15]); 90.9% in [6] (setting [16]). Besides, the viability in test [12] is 90% (inactive). Besides, the Her2 level in [2] was 93% (inactive). Besides, the differential viability (reversal) in [6] (H69AR cells + 2 uM doxorubicin) was 2.67% (inactive). Besides, the inhibition was -9.59% (inactive) in test [7], 2.7% (inactive) in test [8] and 2.22% (inactive) in test [13]. The growth inhibition in test [9] is -7.64% (inactive); in [10], 2.32% (inactive). In [11], the viability increase was -5.15% (inactive). Moreover, the RAM network inhibition in test [14] is -0.72% (inactive).
Consider `Cc1cccc(Cc2c(C)nc3nc(SCC(=O)NCc4ccco4)nn3c2C)c1`, for which the viability was 106% in test [1]; 106% (inactive) in test [3]; 61.8% (inactive) in test [4]; 49.6% (active) in [5]; 77.4% in [6] (setting [15]); 49.6% in [6] (setting [16]). In addition, the viability in test [12] is 81.9% (inactive). Also, the Her2 level in [2] is 85.5% (inactive). The differential viability (reversal) in test [6] (H69AR cells + 2 uM doxorubicin) was -27.8% (inactive). Besides, the results for the inhibition in test [7], in test [8] and in test [13] were -4.59% (inactive), -0.33% (inactive) and 1.14% (inactive), respectively. For the same molecule, the growth inhibition is 2.65% (inactive) in test [9] and 21.9% (inactive) in test [10]. Besides, the viability increase in test [11] was -3.35% (inactive). For the same molecule, the RAM network inhibition in [14] is 4.46% (inactive).
For the molecule `O=C(NC1(C(=O)NC2CCCCC2)CCCCC1)c1ccc2c(c1)OCO2`, the viability in test [1] was 96.5%; in test [3], 96.5% (inactive); in test [4] it was 105% (inactive); in test [5], 104% (inactive); in test [6] (setting [15]), 99.2%; in [6] (setting [16]), 104%. The viability in test [12] is 87% (inactive). The Her2 level in test [2] was 92.5% (inactive). The differential viability (reversal) in test [6] (H69AR cells + 2 uM doxorubicin) is 4.42% (inactive). The inhibition is -4.66% (inactive) in test [7], -1.27% (inactive) in test [8] and 1% (inactive) in test [13]. The growth inhibition is -0.75% (inactive) in test [9] and 10.5% (inactive) in test [10]. Also, the viability increase in test [11] was 0.41% (inactive). The RAM network inhibition in test [14] was 5.37% (inactive).
With `COc1cccc(CNC(=O)CCS(=O)(=O)c2cccc3nsnc23)c1`, the viability in [1] is 106%; in test [3], 106% (inactive); in [4], 105% (inactive); in test [5], 89.6% (inactive); in test [6] (setting [15]), 96.6%; in test [6] (setting [16]), 89.6%. Further, in [12], the viability was 97.1% (inactive). The Her2 level in [2] was 91% (inactive). Moreover, the differential viability (reversal) in [6] (H69AR cells + 2 uM doxorubicin) is -6.93% (inactive). Also, the values for the inhibition in [7], in test [8] and in test [13] were -7.67% (inactive), 0.95% (inactive) and 1.32% (inactive), respectively. The figures for the growth inhibition in [9] and in test [10] were -8.72% (inactive) and -10.3% (inactive), respectively. For the same molecule, the viability increase in test [11] was -2.45% (inactive). In addition, the RAM network inhibition in test [14] is 0.77% (inactive).
On to `CCOC(=O)c1[nH]c(C)c(C(=O)Nc2ccc(C)cc2C)c1C`, for which the viability in [1] is 91.5%; in test [3] it was 91.5% (inactive); in test [4] it was 54.8% (inactive); in test [5], 22.2% (active); in test [6] (setting [15]), 50.7%; in test [6] (setting [16]), 22.2%. In addition, the viability in [12] was 32.8% (inactive). The Her2 level in [2] is 92% (inactive). In addition, in test [6] (H69AR cells + 2 uM doxorubicin), the differential viability (reversal) was -28.5% (inactive). Besides, the inhibition in test [7] was -3.72% (inactive); in test [8], -3.5% (inactive); in test [13] it was 1.79% (inactive). Also, the growth inhibition in test [9] was -12.6% (inactive); in test [10], -5.29% (inactive). Moreover, the viability increase in test [11] was -6.07% (inactive). Further, in test [14], the RAM network inhibition is 0.04% (inactive).
For the molecule `Cc1cc(N2CCOCC2)nc2ccc(NC(=O)C3CCC(C)CC3)cc12` (stereo not given), the viability in test [1] was 73.5%; in [3], 73.5% (inactive); in test [4], 62.5% (inactive); in test [5] it was 76.3% (inactive); in test [6] (setting [15]), 85.7%; in test [6] (setting [16]) it was 76.3%. Also, in [12], the viability is 81% (inactive). For the same molecule, the Her2 level in test [2] was 110% (inactive). In test [6] (H69AR cells + 2 uM doxorubicin), the differential viability (reversal) is -9.34% (inactive). Also, the values for the inhibition in [7], in test [8] and in test [13] were -0.27% (inactive), -6.67% (inactive) and 1.95% (inactive), respectively. In addition, the growth inhibition is -11.1% (inactive) in [9] and 0.545% (inactive) in test [10]. For the same molecule, the viability increase in test [11] was -4.21% (inactive). Further, the RAM network inhibition in test [14] was 4.29% (inactive).
Regarding `Cc1ccc(N(C(=O)C2CCC(=O)N2)C2(C(=O)NC3CCCCC3)CCCCC2)cc1` (stereo not given), the viability in test [1] is 110%; in test [3], 110% (inactive); in test [4] it was 108% (inactive); in test [5], 98.4% (inactive); in test [6] (setting [15]), 94.9%; in [6] (setting [16]), 98.4%. For the same molecule, the viability in test [12] is 92.9% (inactive). In addition, the Her2 level in test [2] was 99% (inactive). The differential viability (reversal) in test [6] (H69AR cells + 2 uM doxorubicin) is 3.47% (inactive). Further, the inhibition in test [7] was -0.55% (inactive); in test [8] it was -0.79% (inactive); in [13] it was 2.28% (inactive). Also, the growth inhibition was -9.55% (inactive) in test [9] and -6.46% (inactive) in test [10]. The viability increase in test [11] is -2.37% (inactive). In test [14], the RAM network inhibition is 1.79% (inactive).
Take `CC(O)CN1C(=O)C(CC(=O)Nc2ccc(Cl)cc2)SC1=Nc1ccccc1` (stereo not given): the viability in test [1] was 97%; in test [3] it was 97% (inactive); in [4], 57% (inactive); in test [5] it was 66.4% (inactive); in test [6] (setting [15]), 76.6%; in test [6] (setting [16]), 66.4%. The viability in [12] is 59.2% (inactive). Also, the Her2 level in test [2] is 101% (inactive). In test [6] (H69AR cells + 2 uM doxorubicin), the differential viability (reversal) was -10.2% (inactive). For the same molecule, the inhibition in test [7] was -6.99% (inactive); in test [8] it was -7.94% (inactive); in [13], 2.45% (inactive). For the same molecule, the growth inhibition is -9.07% (inactive) in test [9] and -7.22% (inactive) in test [10]. In addition, the viability increase in test [11] is -3.6% (inactive). Moreover, in test [14], the RAM network inhibition was 6.03% (inactive).
For the molecule `COc1ccc(C(C(=O)NC2CCCCC2)N2CCC3(CC2)OCCO3)cc1` (stereo not given), the viability in [1] was 86%; in test [3] it was 86% (inactive); in test [4] it was 114% (inactive); in test [5], 100% (inactive); in test [6] (setting [15]) it was 93.5%; in test [6] (setting [16]), 100%. Also, the viability in test [12] was 88.8% (inactive). The Her2 level in test [2] was 98% (inactive). Besides, the differential viability (reversal) in test [6] (H69AR cells + 2 uM doxorubicin) was 6.97% (inactive). Further, the results for the inhibition in [7], in test [8] and in [13] were -7.81% (inactive), 5.71% (inactive) and 2.62% (inactive), respectively. Further, the growth inhibition was -7.27% (inactive) in test [9] and -6.88% (inactive) in [10]. Moreover, the viability increase in test [11] is -2.42% (inactive). The RAM network inhibition in test [14] was 2.77% (inactive).
`CCOc1ccc(-c2nnc(N(CC)C(=O)C3CCC3)s2)cc1`: the viability is 87.5% in test [1]; 87.5% (inactive) in test [3]; 98.5% (inactive) in [4]; 83.7% (inactive) in test [5]; 78.3% in test [6] (setting [15]); 83.7% in [6] (setting [16]). The viability in [12] is 84.6% (inactive). Also, the Her2 level in test [2] was 72% (inactive). Besides, in test [6] (H69AR cells + 2 uM doxorubicin), the differential viability (reversal) is 5.45% (inactive). Also, the inhibition is -4.21% (inactive) in test [7], -3.97% (inactive) in test [8] and 0.825% (inactive) in [13]. Also, the growth inhibition in test [9] was -4.38% (inactive); in test [10], 7.03% (inactive). For the same molecule, the viability increase in [11] was -1.68% (inactive). In test [14], the RAM network inhibition is 0.26% (inactive).
